# The full ranking holds about 2,900 compounds; the median of “NF-kB SEAP reporter activity, fold change vs agonist alone” is about 0.99, and the highest 2% start at about 2.6. Many of the other results were omitted from the sample, so the highest values are more common in it than they were.
# What was measured:
# [1] = test system: RAW-Dual; test: NF-kB SEAP reporter activity, fold change vs agonist alone; higher = enhanced NF-kB activity
# Summary of the method: (§1)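 RAW-Dual macrophages (50,000 cells/well in DMEM, 384-well plates) received 50 nL of library stock by pin tool, then a PRR agonist 1 h later, and were kept at 37 °C, 5% CO2. After 20 hours, supernatant was read for IRF by QuantiLuc luminescence and for NF-κB by QuantiBlue absorbance at 620 nm. Reporter activity is fold change over agonist-alone wells. Cytotoxic wells had IncuCyte confluency below 70% of agonist controls in both mask sets.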
# [2] = test system: RAW-Dual; test: NF-kB SEAP reporter activity, fold change vs agonist alone; cytotoxicity flag (confluency mask): not cytotoxic; higher = enhanced NF-kB activity
# Summary of the method: as §1
# [3] = test system: RAW-Dual; test: NF-kB SEAP reporter activity, fold change vs agonist alone; cytotoxicity flag (confluency mask): cytotoxic (confluency <70% of control); higher = enhanced NF-kB activity
# Summary of the method: as §1
# [4] = library stock concentration (final ~1000-fold dilution): 10 mM, cytotoxicity flag (confluency mask): not cytotoxic, agonist: Imiquimod (TLR7) […]
# [5] = library stock concentration (final ~1000-fold dilution): 10 mM, cytotoxicity flag (confluency mask): not cytotoxic, agonist: MPLA (TLR4) […]
# [6] = agonist: ODN 1826 (TLR9) 0.5 ug/mL
# [7] = agonist: Pam2CSK4 (TLR2/6) 0.1 ug/mL
# [8] = agonist: Pam3CSK4 (TLR2/1) 0.1 ug/mL
# [9] = library stock concentration (final ~1000-fold dilution): .1 mM, cytotoxicity flag (confluency mask): not cytotoxic, agonist: Imiquimod (TLR7) […]
# [10] = library stock concentration (final ~1000-fold dilution): .1 mM, cytotoxicity flag (confluency mask): not cytotoxic, agonist: MPLA (TLR4) […]
smiles,measurement,setting,value
CC(NCc1ccc(OCc2cccc(F)c2)cc1)C(N)=O.CS(=O)(=O)O (stereo not drawn),NF-kB SEAP reporter activity,[1]; [4],1.73
same,NF-kB SEAP reporter activity,[1]; [5],1.07
CC(NCc1ccc(OCc2cccc(F)c2)cc1)C(N)=O.CS(=O)(=O)O (stereo not drawn) (library stock concentration (final ~1000-fold dilution): 10 mM),NF-kB SEAP reporter activity,[2]; agonist: LPS (TLR4) 0.1 ug/mL,1.08
same,NF-kB SEAP reporter activity,[2]; [6],1.17
same,NF-kB SEAP reporter activity,[2]; [7],0.813
same,NF-kB SEAP reporter activity,[2]; [8],1.1
CCc1cnn2c(NCc3ccc[n+]([O-])c3)cc(N3CCCCC3CCO)nc12 (stereo not drawn) (library stock concentration (final ~1000-fold dilution): 10 mM),NF-kB SEAP reporter activity,[3]; agonist: LPS (TLR4) 0.1 ug/mL,0.193
same,NF-kB SEAP reporter activity,[3]; [6],0.198
same,NF-kB SEAP reporter activity,[3]; [7],0.0843
same,NF-kB SEAP reporter activity,[3]; [8],0.182
CCc1cnn2c(NCc3ccc[n+]([O-])c3)cc(N3CCCCC3CCO)nc12 (stereo not drawn),NF-kB SEAP reporter activity,"[1]; library stock concentration (final ~1000-fold dilution): 10 mM, cytotoxicity flag (confluency mask): cytotoxic (confluency <70% of control), agonist: Imiquimod (TLR7) […]",0.308
same,NF-kB SEAP reporter activity,"[1]; library stock concentration (final ~1000-fold dilution): 10 mM, cytotoxicity flag (confluency mask): cytotoxic (confluency <70% of control), agonist: MPLA (TLR4) […]",0.225
Cc1cn(-c2cc(NC(=O)c3ccc(C)c(Nc4nccc(-c5cccnc5)n4)c3)cc(C(F)(F)F)c2)cn1.Cl (library stock concentration (final ~1000-fold dilution): 10 mM),NF-kB SEAP reporter activity,[2]; agonist: LPS (TLR4) 0.1 ug/mL,2.23
same,NF-kB SEAP reporter activity,[2]; [6],1.41
same,NF-kB SEAP reporter activity,[2]; [7],0.403
same,NF-kB SEAP reporter activity,[2]; [8],0.466
Cc1cn(-c2cc(NC(=O)c3ccc(C)c(Nc4nccc(-c5cccnc5)n4)c3)cc(C(F)(F)F)c2)cn1.Cl,NF-kB SEAP reporter activity,[1]; [5],2.49
Nc1nc(NC2CC2)c2ncn(C3C=CC(CO)C3)c2n1 (stereo not drawn) (library stock concentration (final ~1000-fold dilution): 10 mM),NF-kB SEAP reporter activity,[2]; agonist: LPS (TLR4) 0.1 ug/mL,1.05
same,NF-kB SEAP reporter activity,[2]; [6],1.07
same,NF-kB SEAP reporter activity,[2]; [7],1.35
same,NF-kB SEAP reporter activity,[2]; [8],1.07
Nc1nc(NC2CC2)c2ncn(C3C=CC(CO)C3)c2n1 (stereo not drawn),NF-kB SEAP reporter activity,[1]; [5],1.16
CCN(CC)C(=O)C1(c2ccccc2)CC1CN.Cl (stereo not drawn) (library stock concentration (final ~1000-fold dilution): 10 mM),NF-kB SEAP reporter activity,[2]; agonist: LPS (TLR4) 0.1 ug/mL,0.999
same,NF-kB SEAP reporter activity,[2]; [6],0.858
same,NF-kB SEAP reporter activity,[2]; [7],0.856
same,NF-kB SEAP reporter activity,[2]; [8],1.18
CCN(CC)C(=O)C1(c2ccccc2)CC1CN.Cl (stereo not drawn),NF-kB SEAP reporter activity,[1]; [4],1.02
same,NF-kB SEAP reporter activity,[1]; [5],1.1
CC(=O)O.NCc1ccc(S(N)(=O)=O)cc1,NF-kB SEAP reporter activity,[1]; [4],1.17
same,NF-kB SEAP reporter activity,[1]; [5],1.03
CC(=O)O.NCc1ccc(S(N)(=O)=O)cc1 (library stock concentration (final ~1000-fold dilution): 10 mM),NF-kB SEAP reporter activity,[2]; agonist: LPS (TLR4) 0.1 ug/mL,1.04
same,NF-kB SEAP reporter activity,[2]; [6],1.01
same,NF-kB SEAP reporter activity,[2]; [7],0.927
same,NF-kB SEAP reporter activity,[2]; [8],1.23
CC1(C)CC(=O)c2c(C(F)(F)F)nn(-c3ccc(C(N)=O)c(NC4CCC(OC(=O)CN)CC4)c3)c2C1 (stereo not drawn) (library stock concentration (final ~1000-fold dilution): 10 mM),NF-kB SEAP reporter activity,[2]; agonist: LPS (TLR4) 0.1 ug/mL,0.226
same,NF-kB SEAP reporter activity,[2]; [6],0.929
same,NF-kB SEAP reporter activity,[2]; [7],0.113
same,NF-kB SEAP reporter activity,[2]; [8],0.234
CC1(C)CC(=O)c2c(C(F)(F)F)nn(-c3ccc(C(N)=O)c(NC4CCC(OC(=O)CN)CC4)c3)c2C1 (stereo not drawn),NF-kB SEAP reporter activity,[1]; [4],0.916
same,NF-kB SEAP reporter activity,[1]; [5],0.907
CC#CC(=O)N1CCC(n2c(=O)n(-c3ccc(Oc4ccccc4)cc3)c3c(N)ncnc32)C1.Cl (stereo not drawn),NF-kB SEAP reporter activity,[1]; [4],0.734
same,NF-kB SEAP reporter activity,[1]; [5],0.814
CC#CC(=O)N1CCC(n2c(=O)n(-c3ccc(Oc4ccccc4)cc3)c3c(N)ncnc32)C1.Cl (stereo not drawn) (library stock concentration (final ~1000-fold dilution): 10 mM),NF-kB SEAP reporter activity,[2]; agonist: LPS (TLR4) 0.1 ug/mL,0.647
same,NF-kB SEAP reporter activity,[2]; [6],0.662
same,NF-kB SEAP reporter activity,[2]; [7],0.378
same,NF-kB SEAP reporter activity,[2]; [8],0.517
CCOC(=O)C=P(c1ccccc1)(c1ccccc1)c1ccccc1 (library stock concentration (final ~1000-fold dilution): 10 mM),NF-kB SEAP reporter activity,[2]; agonist: LPS (TLR4) 0.1 ug/mL,0.964
same,NF-kB SEAP reporter activity,[2]; [6],0.875
same,NF-kB SEAP reporter activity,[2]; [7],0.894
same,NF-kB SEAP reporter activity,[2]; [8],0.912
CCOC(=O)C=P(c1ccccc1)(c1ccccc1)c1ccccc1,NF-kB SEAP reporter activity,[1]; [4],0.715
same,NF-kB SEAP reporter activity,[1]; [5],1.05
O=C(NCC(O)CN1CCc2ccccc2C1)c1ccnc(NC2CCC2)c1 (stereo not drawn) (library stock concentration (final ~1000-fold dilution): 10 mM),NF-kB SEAP reporter activity,[2]; agonist: LPS (TLR4) 0.1 ug/mL,0.908
same,NF-kB SEAP reporter activity,[2]; [6],0.581
same,NF-kB SEAP reporter activity,[2]; [7],1.03
same,NF-kB SEAP reporter activity,[2]; [8],0.884
O=C(NCC(O)CN1CCc2ccccc2C1)c1ccnc(NC2CCC2)c1 (stereo not drawn),NF-kB SEAP reporter activity,[1]; [4],0.885
same,NF-kB SEAP reporter activity,[1]; [5],0.997
CN(c1ncccc1CNc1nc(Nc2ccc3c(c2)CC(=O)N3)ncc1C(F)(F)F)S(C)(=O)=O.O=S(=O)(O)c1ccccc1,NF-kB SEAP reporter activity,[1]; [4],1.02
same,NF-kB SEAP reporter activity,[1]; [5],0.953
CN(c1ncccc1CNc1nc(Nc2ccc3c(c2)CC(=O)N3)ncc1C(F)(F)F)S(C)(=O)=O.O=S(=O)(O)c1ccccc1 (library stock concentration (final ~1000-fold dilution): 10 mM),NF-kB SEAP reporter activity,[2]; agonist: LPS (TLR4) 0.1 ug/mL,0.207
same,NF-kB SEAP reporter activity,[2]; [6],0.982
same,NF-kB SEAP reporter activity,[2]; [7],0.147
same,NF-kB SEAP reporter activity,[2]; [8],0.882
CC(C)(F)CC(NC(c1ccc(-c2ccc(S(C)(=O)=O)cc2)cc1)C(F)(F)F)C(=O)NC1(C#N)CC1 (stereo not drawn) (library stock concentration (final ~1000-fold dilution): 10 mM),NF-kB SEAP reporter activity,[2]; agonist: LPS (TLR4) 0.1 ug/mL,0.968
same,NF-kB SEAP reporter activity,[2]; [6],1.15
same,NF-kB SEAP reporter activity,[2]; [7],0.937
same,NF-kB SEAP reporter activity,[2]; [8],0.97
CC(C)(F)CC(NC(c1ccc(-c2ccc(S(C)(=O)=O)cc2)cc1)C(F)(F)F)C(=O)NC1(C#N)CC1 (stereo not drawn),NF-kB SEAP reporter activity,[1]; [4],0.932
same,NF-kB SEAP reporter activity,[1]; [5],1.02
COc1ccc2c(-c3ccc(O)c(C)c3)ccnc2c1,NF-kB SEAP reporter activity,[1]; [9],0.339
same,NF-kB SEAP reporter activity,[1]; [10],1.1
COc1ccc2c(-c3ccc(O)c(C)c3)ccnc2c1 (library stock concentration (final ~1000-fold dilution): .1 mM),NF-kB SEAP reporter activity,[2]; agonist: LPS (TLR4) 0.1 ug/mL,1.1
same,NF-kB SEAP reporter activity,[2]; [6],1.07
same,NF-kB SEAP reporter activity,[2]; [7],0.664
same,NF-kB SEAP reporter activity,[2]; [8],0.85
Cc1cc(-c2ccnc3cc(O)ccc23)ccc1O,NF-kB SEAP reporter activity,[1]; [9],1.38
same,NF-kB SEAP reporter activity,[1]; [10],2.06
